In PubChem BioAssay AID1768 (National Center for Advancing Translational Sciences (NCATS), 2009):
About 620 (0.23%) of roughly 270,000 compounds were called active. About 12% were inconclusive and are not listed. Calls come from the whole dose curve; as a rule, active = well fitted inhibition curve with a large enough effect in the polarisation, with a control signal flat (not every such curve was filed as active); inconclusive = small, poorly fitted or top-dose-only effect, or effect the other way, or a change in a side signal; inactive = no such curve, though single readings can be large or run the other way; the % refers to the polarisation. The full list was thinned out, with actives kept by preference.

Molecular target: Menin (Homo sapiens) (UniProt O00255)
Sequence (O00255 whole entry, looked up): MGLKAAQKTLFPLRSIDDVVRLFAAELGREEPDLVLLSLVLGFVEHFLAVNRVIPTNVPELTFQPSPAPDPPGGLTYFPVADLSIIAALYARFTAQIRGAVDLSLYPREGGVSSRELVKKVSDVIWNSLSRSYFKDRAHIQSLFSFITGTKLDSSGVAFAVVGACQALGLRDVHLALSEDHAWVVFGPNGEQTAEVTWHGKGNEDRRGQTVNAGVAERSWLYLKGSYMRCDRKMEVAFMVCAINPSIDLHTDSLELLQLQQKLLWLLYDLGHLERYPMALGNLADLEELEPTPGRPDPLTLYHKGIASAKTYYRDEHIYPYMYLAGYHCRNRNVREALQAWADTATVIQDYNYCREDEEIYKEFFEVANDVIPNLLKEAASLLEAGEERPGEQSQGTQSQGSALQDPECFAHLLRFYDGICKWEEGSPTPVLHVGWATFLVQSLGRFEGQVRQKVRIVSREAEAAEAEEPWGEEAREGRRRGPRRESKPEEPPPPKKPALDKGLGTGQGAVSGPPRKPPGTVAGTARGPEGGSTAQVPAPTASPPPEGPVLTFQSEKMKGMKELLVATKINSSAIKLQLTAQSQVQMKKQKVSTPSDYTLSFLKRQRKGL
Assay: qHTS Assay for Inhibitors Targeting the Menin-MLL Interaction in MLL Related Leukemias: Competition With Texas Red Labeled MLL-derived Mutant Peptide; for FP activity change, negative = inhibition: % of control where 0% means no effect
Conditions: fluorescence polarization; series mostly up to 61.6 µM; FP activity change, negative = inhibition: at the top concentration
Potency is the fitted concentration of half-maximal effect.

Compound | FP activity change, negative = inhibition | Potency
COc1cccc(CCNC(=O)c2cccc(NC(=O)C3=C(C)OCCS3)c2)c1 | -0.071% (inactive) | 
CC(=O)N(Cc1cc(=O)[nH]c2ccccc12)c1ccc(C)cc1C | 1.95% (inactive) | 
COc1ccc(-n2nc(C(=O)NCC(=O)N3CCN(c4ccccc4OC)CC3)c3ccccc3c2=O)c(OC)c1 | 4.26% (inactive) | 
CCOc1cc(/C=C/c2nc3ccccc3c(=O)[nH]2)cc(Br)c1OC | 25.1% (inactive) | 
CC1(C)CCSC(/C=C/c2ccccc2)=N1 |  | 31.6 µM (active)
COc1ccc(OC)c(CNC(=O)Cn2nc(C)c3c(C)n(-c4ccc(C)cc4)nc3c2=O)c1 | -14.1% (inactive) | 
Cc1nn(-c2ccc([N+](=O)[O-])cc2)c(N)c1-c1ccccc1 | 17.3% (inactive) | 
Cc1ccc(OCC(=O)Nc2ccc(N3CCN(C(=O)c4ccco4)CC3)cc2)c(C)c1 | -25.9% (inactive) | 
Cc1ccc(O)c(CNc2nc3ccccc3[nH]2)c1 | 4.64% (inactive) | 
Cc1cccc(S(=O)(=O)N2CN(CC3CCCO3)c3nc4ccccc4nc32)c1 (configuration not stated) | 20.6% (inactive) | 
C=CCn1c(SCC(=O)NC)nnc1C12CC3CC(CC(C3)C1)C2 | -14.9% (inactive) | 
CCOC(=O)c1c(-c2ccc(-c3ccccc3)cc2)csc1NC(=O)CCC(=O)O | 20.7% (inactive) | 
Cc1cccc(OC(C)C(=O)N2CCc3ccccc3C2)c1 (configuration not stated) | -12.6% (inactive) | 
CC(C)c1ccc(NC(=O)C2CCCN(S(=O)(=O)c3cccnc3)C2)cc1 (configuration not stated) | -12.3% (inactive) | 
CCNC(=O)c1cnn(-c2ccccc2)c1-c1ccccc1 | -5.6% (inactive) | 
CCOC(=O)c1cccc(NC(=O)C2CCN(c3ncnc4c3nc3n4CCCCC3)CC2)c1 | -10.2% (inactive) | 
O=C(NCCc1c[nH]c2ccccc12)C1CCN(Cc2ccc(Br)cc2)CC1 | -2.52% (inactive) | 
COC(=O)c1ccc2c(=O)n(CCN3CCOCC3)c(SCC(=O)Nc3cccc(OC)c3)nc2c1 | -4.18% (inactive) | 
CC(C)(COC(=O)Nc1ccccc1)COC(=O)Nc1ccccc1 | 22.6% (inactive) | 
CC(C)C[C@@H](COc1ccccc1)N1CCN(CC(C)C)CCC1=O | -8.58% (inactive) | 
Cc1ccc(N(Cc2ccccc2O)C(=O)c2ccccc2F)cc1 | 0.0013% (inactive) | 

Compound | FP activity change, negative = inhibition | Potency
COc1ccc(NC(=O)NCCN2CCN(c3ccc(C)cc3)CC2)c(Cl)c1 | 0.531% (inactive) | 
COc1ccc(CN2CCCC(N3CCc4ccccc4C3)C2)c(O)c1 (configuration not stated) | -18.7% (inactive) | 
CCOc1cc(-c2cc(-c3ccc(NC(C)=O)cc3)nc(N)c2C#N)ccc1O | 19.5% (inactive) | 
Cc1cccc(OCC(=O)Nc2ccc(NC(=O)c3ccco3)c(C)c2)c1 | -22.6% (inactive) | 
CC1CCN(CC(O)COc2ccc(C(=O)c3ccccc3)cc2)CC1 (configuration not stated) | -25.4% (inactive) | 
O=C(c1cc(C(=O)N2CCN(c3ccc(F)cc3)CC2)cc([N+](=O)[O-])c1)N1CCN(c2ccc(F)cc2)CC1 | 2.04% (inactive) | 
Cc1ccc(C(=O)NNC(=O)c2cc3cc4ccccc4nc3s2)cc1 |  | 17.8 µM (active)
CCN(CC)S(=O)(=O)c1ccc(N2CCOCC2)c(NC(=O)C2CSC3(C)CCC(=O)N23)c1 (configuration not stated) | -6.53% (inactive) | 
O=C1CCN(Cc2ccccc2)CCN1[C@H](CSc1ccccc1)c1ccccc1 | -15.5% (inactive) | 
Cc1ccc(N(Cc2cc3ccccc3[nH]c2=O)C(=O)c2cccs2)cc1 | 0.868% (inactive) | 
Cc1ccc2nc(-c3ccncc3)cc(C(=O)Nc3ccncc3)c2c1 | -0.0318% (inactive) | 
Cc1ccc(C(=O)Oc2coc(CSc3nnc(NC(=O)c4cccs4)s3)cc2=O)cc1C | -14.4% (inactive) | 
CCOc1ccc(NC(=O)c2nc(SCC)ncc2Cl)cc1 | -7.71% (inactive) | 
Cn1nccc1C(=O)N1CCCC(C(=O)c2ccc(Oc3ccccc3)cc2)C1 (configuration not stated) | -18.8% (inactive) | 
COc1ccc(C2/C=C\CN(C(=O)c3ccc(C)cc3)C(Cc3ccccc3)C(=O)N2Cc2ccc(F)cc2)cc1 (configuration not stated) | 30.8% (inactive) | 
COc1ccc(CN2CCC(=O)c3ccccc3S2(=O)=O)cc1 | 4.64% (inactive) | 
COCCNc1ncnc2ccc(-c3ccccc3CN(C)C)cc12 | -18.4% (inactive) | 
c1ccc(Cc2ccc(OCCn3ccnc3)cc2)cc1 | -10.6% (inactive) | 
Cc1cccc(NC(=S)NCCc2ccc(Cl)cc2)c1C | 4.12% (inactive) | 
COc1cc(OC)c2c(c1C(CCN1CCCCC1)c1ccc(N(C)C)cc1)OC(=O)CC2c1ccc(N(C)C)cc1 (configuration not stated) | 2.4% (inactive) | 
O=C(NCCCO)c1cc2c([nH]c3ccccc32)c(-c2ccc(F)cc2)n1 | 8.97% (inactive) | 
